# Calls of active or inactive are those of the source. The call rests on the fitted dose curve; in most records, active means well fitted curve in the direction sought with a large enough effect in the repeat runs; inconclusive means weak or mixed curves; inactive means flat fitted curve, though single readings scatter.
# Assay: qHTS assay to test for compound auto fluorescence at 590 nm (red) in HepG2 cells (AID 720674)
# Settings: HepG2 autofluorescence, red 540/590 nm, 1 h; series mostly up to 91.3 µM
# Text: U.S. Tox21 Program National Center for Advancing Translational Sciences [NCATS] NIH Chemical Genomics Center [NCGC] U.S. Environmental Protection Agency [EPA] National Institutes of Environmental Health Sciences [NIEHS] National Toxicology Program [NTP] U.S. Food and Drug Administration [FDA] Tox21 Assay Overview: Compound auto fluorescence often interferes with screening of the compound library against various biological targets and signaling pathways. Some of these compounds may have fluorophoric properties. Such properties may interfere with the assay outputs resulting in false positives and/or negatives. To decrease such complications and ensure the compound activities are relevant in terms of biological response, the Tox21 10K compound library was screened for auto fluorescence. From the fluorophores used as reporter signals in our screening assays, the auto fluorescence equivalencies of compounds against three fluorophores have been evaluated: Triamterene, Fluorescein and Rose Bengal sodium for blue, green and red fluorescence, respectively. The fluorescence intensities were measured using Excitation/Emission wavelengths at 405/460nm, 485/535nm and 540/590nm for blue, green and red labels, respectively. This assay includes the red fluorescence data.
# Tox21 Assay Protocol Summary: 2,000 HepG2 cells in 5 uL of culture medium (MEM containing 10% FBS) per well were dispensed into black wall/clear bottom 1536-well plates using a Multidrop Combi Dispenser (ThermoFisher Scientific, Waltham, MA). The assay plates were incubated overnight at 37 C to allow cell attachment to the well bottom, followed by the transfer of 23 nL compound or DMSO vehicle by a pintool work station (Kalypsys , San Diego, CA). After the assay plates were incubated for 1 hr at 37 C and 5% CO2, fluorescence intensities in the assay plates were measured by an Envision (PerkinElmer, Shelton, CT) plate reader using three labels for measuring blue, green and red fluorescence at […] 460, 535 and 590 nm respectively.
row,SMILES,outcome
1,NC(CS)C(=O)O (stereo not given),inactive
2,CCC(=O)c1cccc(Cl)c1,inactive
3,OCc1ccccn1,inactive
4,CCCCCCCCCCCCCCC,inactive
5,COCCOC(=O)CC#N,inactive
6,CCCC=O,inactive
7,CCN(CC)C(=O)c1ccc(O)c(OC)c1,inactive
8,Cn1ccc2cc3c(cc21)CCN3C(=O)Nc1cccnc1,inactive
9,CC(=O)CCc1ccc(O)cc1,inactive
10,Cc1ccc(Nc2ccc(O)c3c2C(=O)c2ccccc2C3=O)cc1,inactive
11,COc1cccc(OC)c1,inactive
12,CCN1CCCC1CNC(=O)c1cc(S(N)(=O)=O)ccc1OC (stereo not given),inactive
13,CCCCCCCCN(C)CCCCCCCC,inactive
14,N#CCc1ccccc1[N+](=O)[O-],inactive
15,CCCCCCCCCCCCI,inactive
16,CO[Si](CCCNCCC[Si](OC)(OC)OC)(OC)OC,inactive
17,CC(C)=CCC/C(C)=C/C(=O)O,inactive
18,CCCCNc1ccccc1,inactive
19,Cc1cc(C)c(NC(=O)CN(CC(=O)O)CC(=O)O)c(C)c1Br,inactive
20,C#CC(O)C(CC)CCCC (stereo not given),inactive

row,SMILES,outcome
1,c1ccc(SCCSc2ccccc2)cc1,inactive
2,C=C(C)[C@@H]1CCC2=CC(=O)C[C@@H](C)[C@]2(C)C1,inactive
3,CCCCCOC(=O)Nc1nc(=O)n([C@@H]2O[C@H](C)[C@@H](O)[C@H]2O)cc1F,inactive
4,CCOC(=O)Cn1c(=O)sc2cccc(Cl)c21,inactive
5,Cc1ccccc1C(=O)O,inactive
6,CSc1ccc(C=O)cc1,inactive
7,C=C[Si](OC)(OC)OC,inactive
8,CCc1cc(S(=O)(=O)O)c2cc(C(C)C)cccc1-2,inactive
9,C=C(C)C1CC=C(C)C(O)C1 (stereo not given),inactive
10,Nc1ccn(C2CO[C@H](CO)O2)c(=O)n1 (stereo not given in full),inactive
11,C=CC(=O)OCCCCCC,inactive
12,COC(=O)C1=C(C)NC(C)=C(C(=O)OCC(C)=O)C1c1ccccc1[N+](=O)[O-] (stereo not given),inactive
13,Cn1cnc2c(=O)[nH]c(N)nc21,inactive
14,COC[C@H](c1ccc(C(F)(F)F)cc1)N1CCN(C2(C)CCN(C(=O)c3c(C)ncnc3C)CC2)C[C@H]1C,inactive
15,NC(=O)c1ncn([C@@H]2O[C@H](CO)[C@@H](O)[C@H]2O)c1O,inactive
16,CCCc1ccccc1O,inactive
17,Fc1ccccc1-c1ccccc1,inactive
18,C=CC(=O)N1CCOCC1,inactive
19,CCOC(=O)[C@H](CCc1ccccc1)N[C@@H](C)C(=O)N1CCC[C@H]1C(=O)O,inactive
20,CC(C=O)Cc1ccc(C(C)C)cc1 (stereo not given),inactive

# From PubChem BioAssay (Tox21)
